ELG1 genotox: qHTS screen for small molecules that induce genotoxicity in human embryonic kidney (HEK293T) cells expressing luciferase-tagged ELG1 | HEK293T ELG1-luciferase reporter, luminescence, 16 h | AID 504466, 2011 | actives 1.3% (n = 330,000) | Potency, µM (series often up to 46 µM), inactives show top-dose activity change, positive = activation, usual class: activators; further: % of control where 0% means no effect; nearly all actives have a fitted effect of over 60% in size
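HEK293T cells expressing luciferase-tagged ELG1 were treated with compound or DMSO for 16 hr at 37°C. Luciferase activity was then read after 30 min with ONE-Glo at room temperature; rising signal flags genetic stress.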
Rab9 prom act: qHTS Assay for Rab9 Promoter Activators; Huh7 Rab9 promoter-luciferase reporter, luminescence, 24 h; Potency, µM (highest dose often 9.22 µM), inactives show top-dose activation, negative = inhibition, actives largely listed as activators; actives 2.8% (n = 320,000); further: % of control where 0% means no effect; nearly all actives have a fitted effect of over 60% in size
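Luminescence from Amplite-detected luciferase (10 minutes, ambient) reports Rab9 promoter activation. Before that, stable Rab9-luciferase Huh7 cells (1500/well, reduced-serum OP-MEM I plus 10% FBS) were exposed to compound for 24 hours at 37C.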
FLuc modulator: qHTS profiling assay for firefly luciferase inhibitor/activator using purifed enzyme and Km concentrations of substrates (counterscreen for miR-21 project) | Luciferin 4-monooxygenase (Photinus pyralis), P08659 | purified FLuc, Km substrates, luminescence inhibition | Potency, µM (highest dose often 57.5 µM), without a hit: at the highest dose activity change, negative = inhibition, usual class: inhibitors | actives 6.9% (n = 360,000);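 further: plate controls were vehicle for no effect and reference inhibitor for full effect; nearly all actives have a fitted effect of over 55% in size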
Target sequence (P08659 whole entry, looked up): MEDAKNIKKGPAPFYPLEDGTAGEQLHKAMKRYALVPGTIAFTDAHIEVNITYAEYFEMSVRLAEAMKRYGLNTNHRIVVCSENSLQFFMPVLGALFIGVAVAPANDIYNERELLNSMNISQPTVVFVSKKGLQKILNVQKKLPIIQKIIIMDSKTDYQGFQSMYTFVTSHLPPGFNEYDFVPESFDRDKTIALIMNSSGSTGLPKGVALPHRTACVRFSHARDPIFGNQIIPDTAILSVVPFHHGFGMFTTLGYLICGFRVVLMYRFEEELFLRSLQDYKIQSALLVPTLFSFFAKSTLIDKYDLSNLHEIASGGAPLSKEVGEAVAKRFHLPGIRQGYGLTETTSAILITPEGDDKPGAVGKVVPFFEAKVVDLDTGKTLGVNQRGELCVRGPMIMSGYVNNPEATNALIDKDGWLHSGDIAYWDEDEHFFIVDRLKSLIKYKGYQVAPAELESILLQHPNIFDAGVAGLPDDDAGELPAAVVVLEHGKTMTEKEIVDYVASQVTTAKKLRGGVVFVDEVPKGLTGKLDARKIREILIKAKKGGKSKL
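Biochemical qHTS of compounds, final roughly 60 µM downward over six points, against 10 nM purified firefly luciferase using Km concentrations of substrates (10 uM D-luciferin, 10 uM ATP) in Tris acetate pH 7.5 buffer; luminescence output.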
SMN2 splice up: qHTS Assay for Enhancers of SMN2 Splice Variant Expression; HEK293 SMN2-luciferase splicing reporter, luminescence, 30-36 h; Potency, µM (highest dose often 46.1 µM), for inactives: at the top dose activity change, positive = activation, most hits filed as activators; actives 2.8% (n = 210,000); AID 1458, 2008; further: % of control where 0% means no effect; nearly all actives have a fitted effect of over 55% in size
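qHTS luciferase splicing reporter: luminescence rises when SMN2 exon 7 is included in transfected HEK293 cells. Compound exposure lasted 30-36 h at 37C, with 4.5 mM final sodium butyrate as control, followed by a ONE-Glo read.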
NPC1 promoter act: qHTS Assay for NPC1 Promoter Activators | Huh7 NPC1 promoter luciferase reporter, 24 h | Potency, µM (highest dose often 9.22 µM), without a hit: at the highest dose activation, hits mostly activators | actives 2.4% (n = 320,000) | AID 485313, 2010; further: % of control where 0% means no effect; nearly all actives have a fitted effect of over 60% in size
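NPC1 promoter–luciferase Huh7 cells; 24 h compound; luminescence.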
* marks the source's active call; other numbers are inactive results; ? = inconclusive; nt = no result given; [ ] = remark or other dose. A selection: hits, their analogues and other compounds. The true share with any hit is near 7.4%. The call rests on the fitted dose curve; in most records, active means well fitted curve in the direction sought with a large enough effect; inconclusive means small, poorly fitted or top-dose-only effect, or another doubt; inactive means no such curve, though single readings can be large; an effect the other way counts as inactive or inconclusive. Potency means the concentration at half of the fitted maximal effect.

SMILES	ELG1 genotox	Rab9 prom act	FLuc modulator	SMN2 splice up	NPC1 promoter act
COc1ccc(NC(=O)c2cc3ccccc3o2)cc1	6.51µM*	0.562µM*	3.79µM*	?	1.58µM*
C[C@H](CO)N1C[C@H](C)[C@@H](CN(C)Cc2ccccc2)Oc2c(NS(=O)(=O)c3cn(C)cn3)cccc2C1=O	-1.2%	nt	nt	nt	nt
CCOc1ccc2[nH]c(=O)c(CN(Cc3cccnc3)C(=O)Nc3ccccc3OC)cc2c1	1.5%	-4.1%	16.9µM*	?	-0.7%
Cc1ccc(Nc2nc3nonc3[nH]c2=O)cc1Cl	-16.0%	2.2%	21.3µM*	-73.6%	9.2%
COc1ccc(NC(=O)/C=C/c2ccc(F)cc2)cn1	12.0%	?	10.7µM*	?	?
Cc1sc2ncnc(NCC(c3ccco3)N3CCCC3)c2c1C (centres undefined)	-2.2%	-0.5%	-1.0%	-10.7%	-3.4%
Cc1cccc(NC(=O)COC(=O)c2ccccc2SCC(=O)N2CCCC2)c1	-4.5%	10.8%	8.6%	nt	-1.9%
CSc1nsc2nc(=O)c(/C=C3\C(C)=Nc4ccc(C)cc43)c(N)n12	-23.5%	-10.2%	13.5µM*	-46.8%	-12.2%
COc1cc2cnc(C3=CCCCC3)cc2cc1OC	2.7%	nt	nt	nt	nt
COC(=O)c1ccc(COc2ccc3c(C)c(C)c(=O)oc3c2C)o1	6.8%	?	4.78µM*	15.8%	?
Cc1cccc2c(=O)c(Br)c(C)n(Cc3ccccc3)c12	-7.7%	0.0%	0.6%	-9.3%	-3.7%
COc1ccc(-n2cc(CN[C@H]3CCCCNC3=O)c(-c3cccc(F)c3)n2)cc1	-1.6%	-0.1%	16.9µM*	nt	-1.2%
Cc1cc(C)c(C)c(S(=O)(=O)N(C)CCc2ccccn2)c1C	-1.0%	nt	nt	nt	nt
Cc1ccc(-c2cn3nc(C)c(C)nc3n2)cc1	?	0.178µM*	0.675µM*	0.501µM*	?
CCOc1cccc2cc(C(=O)NC(C)c3ccccc3)c(=N)oc12 (centres undefined)	-1.8%	3.4%	1.0%	nt	-0.1%
Cc1cc(C)cc(NC(=O)c2ccc3c(c2)CCN3S(C)(=O)=O)c1	-0.1%	-4.8%	?	nt	-0.3%
CC(C)(C)c1ccc(C(=O)N2CCC(=O)N(C(CO)Cc3ccccc3)CC2)cc1 (centres undefined)	0.8%	-3.9%	-9.1%	3.1%	-4.7%
O=C(c1cc(-c2cccc(Br)c2)nc2ccccc12)N1CCCC1	-11.8%	1.2%	15.1µM*	nt	1.9%
COc1ccc(OCc2cc(C(=O)N3CCOCC3)no2)c(Cl)c1	18.3µM*	1.41µM*	6.75µM*	nt	1.58µM*
CC(=O)Nc1c(C)nn(-c2ccccc2)c1N1CCC(C(=O)Nc2ccccc2F)CC1	nt	nt	-9.2%	nt	nt
c1ccn2c(c1)nc1c2nc2ccccn21	?	20.8%	16.9µM*	24.3%	?
CCc1ccc(/C(C)=N/NC(=O)c2ccccn2)cc1	5.3%	0.5%	?	16.8%	11.8%
Cc1cc(=O)[nH]c2nnc(-c3ccc(Cl)cc3)n12	?	?	3.38µM*	nt	2.82µM*
Cc1ccc(NC(=S)NNC(=O)c2cccc([N+](=O)[O-])c2)cc1Cl	-6.5%	-2.3%	19µM*	nt	1.4%
Cc1nc(SCc2ccc(OCCC(C)C)cc2)n[nH]1	?	?	21.3µM*	?	?
SMILES	ELG1 genotox	Rab9 prom act	FLuc modulator	SMN2 splice up	NPC1 promoter act
CC(=O)c1c(C)[nH]c(C(=O)Nc2cc(C)ccc2C)c1C	-0.8%	2.5%	-1.7%	-12.9%	5.0%
CSc1ccccc1-c1nc(-c2ccncc2)no1	?	?	?	nt	3.55µM*
Cc1ccccc1NC(=O)CSCc1nc(N)nc(Nc2ccccc2C)n1	7.7%	0.1%	1.7%	nt	-2.4%
CC(=O)c1sc(Nc2nc3ccc(F)cc3s2)nc1C	2.8%	1.78µM*	3.38µM*	12.6µM*	2.82µM*
COc1ccccc1NC(=O)C1=C(C)Nc2nc(SCc3ccccc3)nn2C1c1cccc(O)c1 (centres undefined)	nt	nt	-15.8%	21.0%	nt
COc1ccc(/C=C/c2cc(C(F)(F)F)on2)cc1	12.9%	-0.3%	6.01µM*	nt	12.1%
Cc1ccc(C(=O)CSc2ccccn2)cc1	?	3.55µM*	6.75µM*	?	?

Compound activity as filed in PubChem BioAssay.
